Source: PubChem BioAssay (NCI)
The panel holds about 79,000 compounds, 15% with a hit somewhere; the sample as a whole holds those more often. Values without a mark were called inactive. Activity calls are given as the source filed them. Rule as the data show it: active = growth inhibition above about 70%; inactive = the rest.

Tests used:
[1] = NCI Yeast Anticancer Drug Screen. Data for the rad50 strain (AID 155);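 also: 0% = growth of vehicle-only cultures of the same strain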; conditions: S. cerevisiae rad50 strain growth inhibition; at 50.0 µM; hits give high values
How it was run: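 Cells are treated with compound, grown, and their growth is then scored against vehicle-only cultures of the same repair-deficient yeast strain.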

[2] = NCI Yeast Anticancer Drug Screen. Data for the mec2-1 strain (AID 157); conditions: S. cerevisiae mec2-1 strain, at 50.0 µM, hits give high values
How it was run: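 Strain: mec2-1 (DNA repair/cell cycle alteration). Compound exposure, then growth measured; inhibition expressed relative to vehicle.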

[3] = NCI Yeast Anticancer Drug Screen. Data for the sgs1 mgt1 strain (AID 161);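 also: 0% = growth of cultures given vehicle only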; conditions: S. cerevisiae sgs1 mgt1 strain, at 50.0 µM, hits give high values
How it was run: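 Test agents were incubated with a DNA-repair-mutant yeast strain. Growth was then read and compared against vehicle-treated controls.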

[4] = NCI Yeast Anticancer Drug Screen. Data for the cln2 rad14 strain (AID 165);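 also: 0% = growth equal to vehicle treated cultures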; conditions: S. cerevisiae cln2 rad14 strain, at 50.0 µM, hits give high values
How it was run: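 Compounds are applied to the cln2 rad14 yeast strain, and growth is then compared with that of vehicle-treated cultures to give inhibition.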

[5] = NCI Yeast Anticancer Drug Screen. Data for the bub3 strain (AID 167); conditions: S. cerevisiae bub3 mutant strain, at 50.0 µM, hits give high values
How it was run: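 Part of a panel of yeast mutants defective in DNA damage repair or cell cycle regulation. Each strain is grown with compound, and inhibition is calculated relative to solvent-treated cultures.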

[6] = NCI Yeast Anticancer Drug Screen. Data for the mlh1 rad18 strain (AID 175); conditions: S. cerevisiae mlh1 rad18 strain growth inhibition; at 50.0 µM; hits give high values
How it was run: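 Read-out is yeast growth inhibition, calculated against vehicle-only controls. The compound was applied to a strain engineered with DNA damage repair alterations.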

SMILES | growth inhibition [1] | growth inhibition [2] | growth inhibition [3] | growth inhibition [4] | growth inhibition [5] | growth inhibition [6]
O=C(O)c1ccncc1S(=O)(=O)O | -20.6% | -36.2% | -24.3% | -8.4% | -23.5% | -9.9%
C=C(C)c1ccc(F)cc1 | 3.9% | -7.5% | -1.65% | 4.2% | -2.05% | 0.55%
CC1=CC(C)=C(C#N)C2=S=C(c3ccccc3)C(=O)N12 | 6% | 14.8% | 22.5% | 29.1% | 19.9% | 22.1%
O=c1ccnc2ccc3n[nH][nH]c3c12 | -18.4% | -20.2% | -7.65% | 3.55% | -14.2% | 1.1%
NC(CCCCCCCCCCP(=O)(O)O)C(=O)O (stereo not drawn) | -39.6% | -41.5% | -76.4% | -12.1% | -19.6% | -18.6%
CC/C(=N/Nc1cn[nH]c(=O)c1Cl)c1ccccc1 | 4.6% | -0.6% | -0.5% | -35.6% | 19% | -1.5%
O=C1CNS(=O)(=O)N1 | -18.9% | 8.45% | -16.5% | 10.2% | -16.4% | -7.85%
CCCCCCOC(=O)c1ccccc1Cl | 5.75% | 9.35% | -3.05% | -16.9% | 26.4% | 34.2%
COC(=O)c1c(O)c2c(c3c1OC(C)(C)CC3)OC(C)(C)CC2 | -13.3% | 0.1% | -17.1% | -2.55% | 8.05% | 11.4%
c1ccc(-c2csc(-c3nc(-c4ccccc4)cs3)n2)cc1 | -0.55% | 50% | 30.6% | -6.85% | 33% | 60.6%
Cn1c(N)c(C(=O)/C=C/c2ccccc2)c(=O)n(C)c1=O | 11.4% | -17.5% | 17.9% | 17.1% | -3.85% | 5.8%
COc1ccc(N)c(C(=O)CCNC(C)=O)c1 | -23.2% | -9.7% | -21.2% | -7.05% | -26.6% | -25.4%
O=c1cc[nH]c(=S)[nH]1.[Pt] | 12.1% | 19.3% | 5.55% | -19.4% | 0.7% | 28.6%
CCCCCCCCCCCCCC(=O)CC | 56.3% | -3.35% | 17.9% | 19.1% | 12.4% | 21.9%
Nc1nc(SCc2ccccc2[N+](=O)[O-])c2[nH]cnc2n1 | 29.2% | 22.2% | 16.2% | 14.1% | 45.4% | 34%
COC(=O)C1CC2(C(=O)OC)CC(C(=O)OC)(CC(C(=O)OC)C2=O)C1=O (stereo not drawn) | 9.55% | -0.15% | 14.1% | 11.9% | 18.5% | 3.55%
c1ccc2cc(CCc3cc4ccccc4cn3)ncc2c1 | 10.2% | 11.4% | 7% | -16.1% | 24.4% | 25.6%
N/C(CCOCC/C(N)=N\O)=N/O | 16.8% | 25.4% | -22.4% | -1.85% | -2.3% | 6.5%
N#Cc1nc[nH]c1C(N)=O | -2.4% | 0.25% | -14.2% | 11.8% | 11% | 6.25%
CC1(C)CC[C@]2(C(=O)O)[C@H](O)C[C@]3(C)C(=CC[C@@H]4[C@@]5(C)CC[C@H](OC6OC(C(=O)O)C(O)C(O)C6O)C(C)(C)[C@@H]5CC[C@]43C)[C@@H]2C1 (stereo partly drawn) | 93.8% (active) | 95% (active) | 94.3% (active) | 92.7% (active) | 93.9% (active) | 93.7% (active)
OC1(c2cccc(C(F)(F)F)c2)CCNCC1 | -21.8% | -13.5% | -7.4% | -6.9% | -22.6% | -8.3%
N#CCCN(CCC#N)c1nc(-c2ccccc2)nc(N(CCC#N)CCC#N)n1 | -1.95% | -16.6% | -1.75% | 0.9% | 2.75% | 15.1%

SMILES | growth inhibition [1] | growth inhibition [2] | growth inhibition [3] | growth inhibition [4] | growth inhibition [5] | growth inhibition [6]
COc1cc(-c2ccc(N=C=O)c(OC)c2)ccc1N=C=O | -4% | -27.4% | 9.8% | -5.7% | 29.9% | -8.15%
O=C(CCN1CCOCC1)c1csc2ccccc12 | 27.6% | 36.9% | 12.9% | 14.9% | -5.35% | 17.8%
CN1CCCn2c(nc3ccccc3c2=O)C1 | -1.4% | -4.65% | -5.55% | 14.5% | -0.5% | -4.35%
COC(=O)Nc1cccc(NC(=O)C(=O)O)c1 | -0.1% | 3.75% | -0.95% | -29.4% | -4.7% | -0.9%
O=c1cc(-c2ccc3ccccc3n2)oc2ccccc12 | -16.4% | 2.5% | 3.7% | 28.3% | -1.95% | -4.2%
C=CCOCC(O)CO (stereo not drawn) | 32.5% | -3.9% | 29.8% | 16.8% | 10.1% | 28.1%
O=C1/C(=C/c2ccco2)N=C2Sc3c(nc[nH]c3=O)N12 | 2.4% | -19.2% | 6.55% | -3.65% | 9.5% | 16.6%
C#C/C=C/CC(OC(C)=O)C1C/C=C\CC(Br)C(CC)O1 (stereo not drawn) | 31.1% | 16.5% | 46% | 36.1% | 49% | 45.3%
COc1ccc2[nH]c(=O)c(CO)c(CO)c2c1 | 0.45% | -12.2% | -1% | -26.1% | 0.55% | 4.35%
CCC(CC)(CO)CO | 8.75% | -5.75% | -4.3% | 16.1% | -0.55% | -1.55%
O=C1CC2[C@@H](N3CCCC3)CCC(N1Cc1ccccc1)C2(O)O (stereo partly drawn) | -6.75% | -38% | 1.2% | -4.05% | -19.8% | 3.25%
N#CC(=C1CCCCC1)c1ccccc1 | -14.1% | -21.2% | -21.6% | -5.75% | -15.9% | -27.1%
Nc1ccc(C2NC=CN2)cc1 | -12.1% | -7.65% | -0.7% | 29.8% | -3.15% | -1.65%
CC(=O)c1cccc(NC(=O)C(=O)C(C(=O)NN)c2ccccc2)c1 (stereo not drawn) | 11.4% | 11.1% | -5.2% | 4.2% | 23% | 15.9%
c1ccc(N2C3Sc4ncccc4C2Sc2ncccc23)cc1 | -20.4% | 2.8% | 16.6% | 6.1% | -1.05% | 7.85%
CCC(CC)(Cc1ccccc1)C(=O)O | 9.65% | -17.7% | 12.7% | 1.65% | 11.7% | 36.4%
Cc1cccc(CN(C)Cc2cc(Cl)cc(C)c2O)c1O | 14.8% | -1.6% | 1.1% | -36% | -1.25% | 4.15%
Fc1ccc(-c2cc(-c3cc(-c4ccc(F)cc4)n[nH]3)[nH]n2)cc1 | 20.6% | 9.2% | 25.9% | 6.6% | 9.4% | 32.1%
CC(C)=CC1C(CBr)C1(C)C (stereo not drawn) | 2.3% | -15.2% | -12.2% | -26.2% | -10.1% | -11%
O/N=C/c1cccc[n+]1Cc1ccccc1 | -4% | 6.3% | 0.95% | -23.9% | 4.85% | 1.25%
CCOC(=O)C1=C(C)N(NC(=O)Nc2ccccc2)C2(N)N(NC(=O)Nc3ccccc3)C(C)=C(C(=O)OCC)C12C(=O)OCC (stereo not drawn) | -28.1% | -44.5% | -42% | -20.7% | -7.6% | -15.8%
